Reference: the supplement of paper PMC8728848
The sample as a whole holds a higher share of the strongest signals than the screen did.

How the values were obtained:
Test in all cases: glycan array binding signal (z-score within array); higher = stronger binding
Conditions in all cases: glycan notation: IUPAC condensed, linker removed
[1] = molecular target: Fuc(a1-2)Gal(b1-3)GlcNAc(b1-2)Man(a1-3)[Fuc(a1-2)Gal(b1-3)GlcNAc(b1-2)Man(a1-6)]Man(b1-4)GlcNAc(b1-4)GlcNAc
How it was run: (§1)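 Glycan array binding is given as a within-array Z-score, which can be read as non-binding when negative. The arrays, 3228 of them, came from the Consortium for Functional Glycomics database and were retained only where the protein sequence was available. Z-scores were averaged across arrays of the same protein sequence at different concentrations or buffers and across linkers.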

[2] = molecular target: Fuc(a1-2)Gal(b1-3)GlcNAc(b1-3)GalNAc
How it was run: as §1

[3] = molecular target: Fuc(a1-2)Gal(b1-3)GlcNAc(b1-3)[Fuc(a1-2)Gal(b1-3)GlcNAc(b1-6)]GalNAc
How it was run: as §1

[4] = molecular target: Fuc(a1-2)Gal(b1-3)GlcNAc6S
How it was run: as §1

[5] = molecular target: Fuc(a1-2)Gal(b1-4)GlcNAc(b1-2)Man
How it was run: as §1

[6] = molecular target: Fuc(a1-2)[Gal(a1-3)]Gal(b1-3)GlcNAc(b1-2)Man(a1-3)[Fuc(a1-2)[Gal(a1-3)]Gal(b1-3)GlcNAc(b1-2)Man(a1-6)]Man(b1-4)GlcNAc(b1-4)[Fuc(a1-6)]GlcNAc
How it was run: as §1

[7] = molecular target: Fuc(a1-2)[Gal(a1-3)]Gal(b1-4)GlcNAc(b1-2)Man(a1-3)[Fuc(a1-2)[Gal(a1-3)]Gal(b1-4)GlcNAc(b1-2)Man(a1-6)]Man(b1-4)GlcNAc(b1-4)GlcNAc
How it was run: as §1

[8] = molecular target: Fuc(a1-2)[Gal(a1-3)]Gal(b1-4)GlcNAc(b1-2)Man(a1-3)[Fuc(a1-2)[Gal(a1-3)]Gal(b1-4)GlcNAc(b1-2)Man(a1-6)]Man(b1-4)GlcNAc(b1-4)[Fuc(a1-6)]GlcNAc
How it was run: as §1

[9] = molecular target: Fuc(a1-2)[GalNAc(a1-3)]Gal(b1-3)GlcNAc(b1-6)GalNAc
How it was run: as §1

[10] = molecular target: Fuc(a1-2)[GalNAc(a1-3)]Gal(b1-4)[Fuc(a1-3)]GlcNAc(b1-3)GalNAc
How it was run: as §1

[11] = molecular target: Fuc(a1-3)[Gal(b1-4)]GlcNAc(b1-6)[Gal(b1-3)GlcNAc(b1-3)]Gal(b1-4)Glc
How it was run: as §1

[12] = molecular target: Fuc(a1-3)[Gal3S(b1-4)]Glc
How it was run: as §1

[13] = molecular target: Fuc(a1-3)[GalNAc(b1-4)]GlcNAc
How it was run: as §1

[14] = molecular target: Fuc(a1-4)GlcNAc
How it was run: as §1

[15] = molecular target: Gal(a1-3)Gal(b1-3)GlcNAc(b1-2)Man
How it was run: as §1

[16] = molecular target: Gal(a1-3)GalNAc
How it was run: as §1

[17] = molecular target: Gal(a1-4)GlcNAc
How it was run: as §1

[18] = molecular target: Gal(b1-2)Gal
How it was run: as §1

[19] = molecular target: Gal(b1-3)GlcNAc(b1-2)Man(a1-3)[Gal(b1-3)GlcNAc(b1-2)Man(a1-6)]Man(b1-4)GlcNAc(b1-4)GlcNAc
How it was run: as §1

[20] = molecular target: Gal(b1-3)GlcNAc(b1-2)Man(a1-3)[Gal(b1-3)GlcNAc(b1-2)Man(a1-6)]Man(b1-4)GlcNAc(b1-4)[Fuc(a1-6)]GlcNAc
How it was run: as §1

[21] = molecular target: Gal(b1-3)GlcNAc(b1-3)Gal(b1-4)[Fuc(a1-3)]GlcNAc
How it was run: as §1

[22] = molecular target: Gal(b1-3)GlcNAc(b1-6)[Gal(b1-3)]GalNAc
How it was run: as §1

[23] = molecular target: Gal(b1-4)Glc6S
How it was run: as §1

[24] = molecular target: Gal(b1-4)GlcNAc(b1-2)Man
How it was run: as §1

[25] = molecular target: Gal(b1-4)GlcNAc(b1-2)Man(a1-3)Man(b1-4)GlcNAc(b1-4)GlcNAc
How it was run: as §1

[26] = molecular target: Gal(b1-4)GlcNAc(b1-2)[Gal(b1-4)GlcNAc(b1-4)]Man(a1-3)[Gal(b1-4)GlcNAc(b1-2)[Gal(b1-4)GlcNAc(b1-6)]Man(a1-6)]Man(b1-4)GlcNAc(b1-4)GlcNAc
How it was run: as §1

[27] = molecular target: Gal(b1-4)GlcNAc(b1-3)Gal(b1-4)GlcNAc(b1-2)Man(a1-3)[Gal(b1-4)GlcNAc(b1-3)Gal(b1-4)GlcNAc(b1-2)Man(a1-6)]Man(b1-4)GlcNAc(b1-4)[Fuc(a1-6)]GlcNAc
How it was run: as §1

[28] = molecular target: Gal(b1-4)GlcNAc(b1-3)Gal(b1-4)GlcNAc(b1-3)Gal(b1-4)GlcNAc(b1-2)Man(a1-3)[Gal(b1-4)GlcNAc(b1-3)Gal(b1-4)GlcNAc(b1-3)Gal(b1-4)GlcNAc(b1-2)Man(a1-6)]Man(b1-4)GlcNAc(b1-4)[Fuc(a1-6)]GlcNAc
How it was run: as §1

[29] = molecular target: GalNAc(b1-3)Gal(a1-4)Gal(b1-4)GlcNAc(b1-3)Gal(b1-4)Glc
How it was run: as §1

[30] = molecular target: GalNAc(b1-4)GlcNAc6S
How it was run: as §1

[31] = molecular target: GlcA(b1-6)Gal
How it was run: as §1

[32] = molecular target: GlcNAc(b1-2)Man(a1-3)[GlcNAc(b1-2)Man(a1-6)]Man(b1-4)GlcNAc(b1-4)GlcNAc
How it was run: as §1

[33] = molecular target: GlcNAc(b1-2)[GlcNAc(b1-4)]Man(a1-3)[GlcNAc(b1-4)][GlcNAc(b1-2)[GlcNAc(b1-6)]Man(a1-6)]Man(b1-4)GlcNAc(b1-4)[Fuc(a1-6)]GlcNAc
How it was run: as §1

[34] = molecular target: GlcNAc(b1-3)Gal(b1-4)Glc
How it was run: as §1

[35] = molecular target: GlcNAc(b1-3)Gal(b1-4)GlcNAc(b1-3)Gal(b1-4)GlcNAc(b1-2)[GlcNAc(b1-3)Gal(b1-4)GlcNAc(b1-3)Gal(b1-4)GlcNAc(b1-6)]Man(a1-6)[GlcNAc(b1-3)Gal(b1-4)GlcNAc(b1-3)Gal(b1-4)GlcNAc(b1-2)Man(a1-3)]Man(b1-4)GlcNAc(b1-4)[Fuc(a1-6)]GlcNAc
How it was run: as §1

[36] = molecular target: GlcNAc(b1-3)Gal(b1-4)GlcNAc(b1-3)Gal(b1-4)GlcNAc(b1-3)Gal(b1-4)GlcNAc(b1-2)Man(a1-3)[GlcNAc(b1-3)Gal(b1-4)GlcNAc(b1-3)Gal(b1-4)GlcNAc(b1-3)Gal(b1-4)GlcNAc(b1-2)Man(a1-6)]Man(b1-4)GlcNAc(b1-4)GlcNAc
How it was run: as §1

[37] = molecular target: GlcNAc(b1-3)Gal(b1-4)GlcNAc(b1-3)Gal(b1-4)GlcNAc(b1-3)Gal(b1-4)GlcNAc(b1-3)Gal(b1-4)GlcNAc(b1-2)Man(a1-3)[GlcNAc(b1-3)Gal(b1-4)GlcNAc(b1-3)Gal(b1-4)GlcNAc(b1-3)Gal(b1-4)GlcNAc(b1-3)Gal(b1-4)GlcNAc(b1-2)Man(a1-6)]Man(b1-4)GlcNAc(b1-4)[Fuc(a1-6)]GlcNAc
How it was run: as §1

[38] = molecular target: GlcNAc(b1-3)[GlcNAc(b1-6)]GalNAc
How it was run: as §1

[39] = molecular target: GlcNAc(b1-4)GlcNAc
How it was run: as §1

[40] = molecular target: GlcNAc6S(b1-3)Gal(b1-4)GlcNAc
How it was run: as §1

[41] = molecular target: Man(a1-3)[Man(a1-6)]Man(a1-6)[Man(a1-2)Man(a1-3)]Man(b1-4)GlcNAc(b1-4)GlcNAc
How it was run: as §1

[42] = molecular target: Neu5Ac(a2-3)Gal(b1-3)GalNAc(b1-3)Gal(a1-4)Gal(b1-4)Glc
How it was run: as §1

[43] = molecular target: Neu5Ac(a2-3)Gal(b1-3)GlcNAc
How it was run: as §1

[44] = molecular target: Neu5Ac(a2-3)Gal(b1-3)GlcNAc(b1-2)Man
How it was run: as §1

[45] = molecular target: Neu5Ac(a2-3)Gal(b1-4)Glc
How it was run: as §1

[46] = molecular target: Neu5Ac(a2-3)Gal(b1-4)GlcNAc(b1-2)Man(a1-3)[GlcNAc(b1-4)][Neu5Ac(a2-3)Gal(b1-4)GlcNAc(b1-2)Man(a1-6)]Man(b1-4)GlcNAc(b1-4)GlcNAc
How it was run: as §1

[47] = molecular target: Neu5Ac(a2-3)Gal(b1-4)GlcNAc(b1-6)GalNAc
How it was run: as §1

[48] = molecular target: Neu5Ac(a2-3)[Neu5Ac(a2-6)]GalNAc
How it was run: as §1

[49] = molecular target: Neu5Ac(a2-8)Neu5Ac
How it was run: as §1

[50] = molecular target: Neu5Ac(a2-8)Neu5Ac(a2-8)Neu5Ac(a2-3)[GalNAc(b1-4)]Gal(b1-4)Glc
How it was run: as §1

[51] = molecular target: Neu5Gc(a2-8)Neu5Gc(a2-6)Gal(b1-4)GlcNAc
How it was run: as §1

B1: PX9916F-bfa-443-24-443 (Bacteroides fragilis) (protein)
chain: DIRPVGSVIPQTAEEYRALLARAYLNVPNDRGLACLRSDEMLVNDNEYDRNSYGDIERWNDVSPFPGTSQFTWSNFYNVLFIANQVIESQKEITEGTPEVVNQLVGEAHLLRAYLHFVLVNLHGQPYTKSGALNSKSIPLKLDTDLEKTLGRNTVEEVYTSILSDIEHARELINKEKWETVFSYRFNVLSVDALQSRVSLYMGAWPKCLESAEAVLAKKSVLVDMNETPLALPNHFESVESITALEQVMGSSVNNAVWVPATFLALYQEGDKRLAAYFAAPDENGNRKSSKGGKREFSCTFRVGELYLNAAEAAANMDKLPHARMRLLELMRKRYTPEAYDKKENAVNVMDKNALISEILNERARELAFEGHRWFDLRRTTRPRMVKVLQGKTYILEQDDPRYTIPIPRDAIAANPGLAN
In the case of B1, the “glycan array binding signal (z-score)” value [1] is reported as 3.24, the “glycan array binding signal (z-score)” value [2] is reported as 0.31 and the “glycan array binding signal (z-score)” value [3] is reported as -0.372. For the same binder, the “glycan array binding signal (z-score)” value [4] was -0.338, the “glycan array binding signal (z-score)” value [5] was 0.848 and the “glycan array binding signal (z-score)” value [6] was 8.18. For the same binder, the “glycan array binding signal (z-score)” value [7] was 8.54, the “glycan array binding signal (z-score)” value [8] was 2.44 and the “glycan array binding signal (z-score)” value [9] was 0.212. For the same binder, the “glycan array binding signal (z-score)” value [10] was 2.91, the “glycan array binding signal (z-score)” value [11] was 3.87 and the “glycan array binding signal (z-score)” value [12] was 0.001. The “glycan array binding signal (z-score)” value [13] was 0.251, the “glycan array binding signal (z-score)” value [14] was 1.76 and the “glycan array binding signal (z-score)” value [15] was -0.056. The “glycan array binding signal (z-score)” value [16] was -0.469, the “glycan array binding signal (z-score)” value [17] was -0.265 and the “glycan array binding signal (z-score)” value [18] was 0.596. For the same binder, the “glycan array binding signal (z-score)” value [19] was 0.347, the “glycan array binding signal (z-score)” value [20] was 1.79 and the “glycan array binding signal (z-score)” value [21] was -0.126. For the same binder, the “glycan array binding signal (z-score)” value [22] was 0, the “glycan array binding signal (z-score)” value [23] was 0.038 and the “glycan array binding signal (z-score)” value [24] was 2.63. For the same binder, the “glycan array binding signal (z-score)” value [25] was -0.479, the “glycan array binding signal (z-score)” value [26] was -0.78 and the “glycan array binding signal (z-score)” value [27] was 0.44. For the same binder, the “glycan array binding signal (z-score)” value [28] was 2.81, the “glycan array binding signal (z-score)” value [29] was 0.078 and the “glycan array binding signal (z-score)” value [30] was 0.581. For the same binder, the “glycan array binding signal (z-score)” value [31] was 2.71, the “glycan array binding signal (z-score)” value [32] was -0.266 and the “glycan array binding signal (z-score)” value [33] was -1.61. The “glycan array binding signal (z-score)” value [34] was -0.475, the “glycan array binding signal (z-score)” value [35] was -0.316 and the “glycan array binding signal (z-score)” value [36] was 2.55. The “glycan array binding signal (z-score)” value [37] was -0.064, the “glycan array binding signal (z-score)” value [38] was -0.249 and the “glycan array binding signal (z-score)” value [39] was 0.138. The “glycan array binding signal (z-score)” value [40] was 0.017, the “glycan array binding signal (z-score)” value [41] was 1.23 and the “glycan array binding signal (z-score)” value [42] was 0.297. The “glycan array binding signal (z-score)” value [43] was -0.376, the “glycan array binding signal (z-score)” value [44] was 4.28 and the “glycan array binding signal (z-score)” value [45] was 0.058. For the same binder, the “glycan array binding signal (z-score)” value [46] was -1.31, the “glycan array binding signal (z-score)” value [47] was -0.155 and the “glycan array binding signal (z-score)” value [48] was -0.772. For the same binder, the “glycan array binding signal (z-score)” value [49] was 1.37, the “glycan array binding signal (z-score)” value [50] was -0.695 and the “glycan array binding signal (z-score)” value [51] was -0.576.
